According to PubChem BioAssay (Tox21):
Several values for one entry are separate records, joined by “and”; a condition that tells them apart may be missing. Equal entries are not always repeated. Records with an inconclusive call do not appear. A call without a number means that no potency is given here. Activity calls are given as the source filed them. Unless noted, calls follow the shape of the dose curve; as a rule, active = well fitted curve in the direction sought with a large enough effect in the repeat runs; inconclusive = weak or mixed curves; inactive = no such curve, though single readings can be large; an effect the other way counts as inactive or inconclusive.

assay: qHTS assay for small molecule disruptors of the mitochondrial membrane potential - cell viability (AID 720634; calls by dose curve; also: nearly all actives have a fitted effect of over 20% in size; also: potency is read from the fitted curve at half-maximal effect;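 as to activity change, negative = cytotoxicity: human HepG2 liver cancer cells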); conditions: HepG2 viability, ATP luminescence (CellTiter-Glo), 1 h; series mostly up to 83.2 µM; activity change, negative = cytotoxicity: at the top concentration
Procedure, shortened: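 Measuring cytotoxicity alongside mitochondrial potential, the screen quantified ATP by luminescence in HepG2 cells after 1 hr compound incubation and a 30 min room-temperature CellTiter-Glo step.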

| SMILES | Potency | activity change, negative = cytotoxicity |
| --- | --- | --- |
| O=C(O)c1nn(Cc2ccc(Cl)cc2Cl)c2ccccc12 | inactive | – |
| N#Cc1nn(-c2c(Cl)cc(C(F)(F)F)cc2Cl)c(N)c1S(=O)C(F)(F)F (configuration not stated) | 10.6 µM (active) and 1.54 µM (active) | – |
| O=NN(c1ccccc1)c1ccccc1 | inactive | – |
| N#Cc1cccnc1 | inactive | – |
| CC(C)COC(=O)c1ccccc1C(=O)OCC(C)C | – | -17.6% (inactive) |
| O=[N+]([O-])c1ccc(Nc2ccccc2)cc1 | 61.1 µM (active) | – |
| CNC(=O)Oc1cccc2c1OC(C)(C)C2 | inactive | – |
| ClC(Cl)=C(Cl)C(Cl)=C(Cl)Cl | inactive | – |
| CCCCOCC1CO1 (configuration not stated) | inactive | – |
| ClCc1ccccn1 | inactive | – |
| O=[N+]([O-])/N=C1\NCCN1Cc1ccc(Cl)nc1 | inactive | – |

assay: qHTS assay for small molecule disruptors of the mitochondrial membrane potential (AID 720635); conditions: HepG2 mitochondrial membrane potential, Mito-MPS dye ratio; series mostly up to 83.2 µM; ratio activity, negative = MMP loss: at the top concentration; also: potency is read from the fitted curve at half-maximal effect
Procedure, shortened: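 HepG2 cells exposed to compound 1 hr at 37C, then Mito-MPS dye 30 min. Ratio read of aggregate (540/590 nm) versus monomer (490/535 nm) fluorescence.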

| SMILES | Potency | ratio activity, negative = MMP loss |
| --- | --- | --- |
| CCCCOC(=O)COC(=O)c1ccccc1C(=O)OCCCC | inactive | – |
| CC(C)(C#N)N=NC(C)(C)C#N | – | -13.6% (inactive) |
| c1ccc(C2CO2)cc1 (configuration not stated) | inactive | – |
| CC(C)Nc1nc(Cl)nc(NC(C)C)n1 | – | -8.59% (inactive) |
| CC(C)CON=O | inactive | – |
| Clc1cccc(Cl)c1 | inactive | – |
| CCCCCCCCCCCCCl | – | 12.2% (inactive) |
| COP(=S)(OC)Oc1ccc(Sc2ccc(OP(=S)(OC)OC)cc2)cc1 | 24.8 µM (active) and 30.6 µM (active) | – |
| Nc1ncn[nH]1 | inactive | – |
| CC(C)(O)C#N | inactive | – |
| NC(=O)CN1CCCC1=O | – | -7.59% [at 39.1 µM] (inactive) |
| CCNc1nc(Cl)nc(NC(C)(C)C#N)n1 | inactive | – |
| O=C1CCCO1 | inactive | – |
| CCCCCCCC[N+](C)(CCCCCCCC)CCCCCCCC | 1.72 µM (active) and 770 nM (active) and 2.43 µM (active) | – |
| CN(C)c1nc(=O)n(C2CCCCC2)c(=O)n1C | – | 19.9% [at 95.3 µM] (inactive) |
| Cn1c(-c2ccccc2)cc(-c2ccccc2)[n+]1C | inactive | – |
| N#CCCCCC#N | inactive | – |
| C[C@]12CCC(=O)C=C1CC[C@@H]1[C@@H]2CC[C@@]2(C)[C@H]1CC[C@]2(C)O | – | 4.22% (inactive) |
| Clc1ccc(C(Cl)(Cl)Cl)cc1 | inactive | – |

| SMILES | Potency | ratio activity, negative = MMP loss |
| --- | --- | --- |
| O=P(OCCCl)(OCCCl)OCCCl | – | 26.9% (inactive) |
| CC[n+]1c(-c2ccccc2)c2cc(N)ccc2c2ccc(N)cc21 | 2.21 µM (active) | – |
| CCOP(=O)(OCC)OCC | inactive | – |
| COc1ccc(O)c(C(C)(C)C)c1 | 30.7 µM (active) and 24.3 µM (active) | – |
| CN(C)c1ccccc1 | inactive | – |
| CCC1(c2ccc(N)cc2)CCC(=O)NC1=O (configuration not stated) | inactive | – |
| CCOP(=S)(OCC)SCn1c(=O)oc2cc(Cl)ccc21 | 29.3 µM (active) and 27.3 µM (active) | – |
| CC(C)=CC1C(C(=O)OCc2cccc(Oc3ccccc3)c2)C1(C)C (configuration not stated) | – | -12.4% (inactive) |
| O=C(O)c1nn(Cc2ccc(Cl)cc2Cl)c2ccccc12 | – | 19.7% (inactive) |
| N#Cc1nn(-c2c(Cl)cc(C(F)(F)F)cc2Cl)c(N)c1S(=O)C(F)(F)F (configuration not stated) | 5.31 µM (active) and 1.54 µM (active) | – |
| O=NN(c1ccccc1)c1ccccc1 | – | -5.22% (inactive) |
| N#Cc1cccnc1 | inactive | – |
| CC(C)COC(=O)c1ccccc1C(=O)OCC(C)C | 68.6 µM (active) | – |
| O=[N+]([O-])c1ccc(Nc2ccccc2)cc1 | 7.75 µM (active) and 2.73 µM (active) | – |
| CNC(=O)Oc1cccc2c1OC(C)(C)C2 | – | -6.97% (inactive) |
| ClC(Cl)=C(Cl)C(Cl)=C(Cl)Cl | inactive | – |
| CCCCOCC1CO1 (configuration not stated) | – | -12.2% (inactive) |
| ClCc1ccccn1 | inactive | – |
| O=[N+]([O-])/N=C1\NCCN1Cc1ccc(Cl)nc1 | – | 7.55% (inactive) |

assay: qHTS assay to test for compound auto fluorescence at 590 nm (red) in HepG2 cells (AID 720674); conditions: HepG2 autofluorescence, red 540/590 nm, 1 h; series mostly up to 91.3 µM; fluorescence, relative to Rose Bengal: at the top concentration
Procedure, shortened: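 Seeding: 2,000 HepG2 cells/well, MEM/10% FBS, overnight 37 C. Dosing: compound vs DMSO. Incubation: 1 hr, 37 C, 5% CO2. Read: fluorescence 540 ex/590 em, Rose Bengal sodium as red reference.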

| SMILES | outcome |
| --- | --- |
| CCCCOC(=O)COC(=O)c1ccccc1C(=O)OCCCC | inactive |
| CC(C)(C#N)N=NC(C)(C)C#N | inactive |
| c1ccc(C2CO2)cc1 (configuration not stated) | inactive |
| CC(C)Nc1nc(Cl)nc(NC(C)C)n1 | inactive |
| CC(C)CON=O | inactive |
| Clc1cccc(Cl)c1 | inactive |
| CCCCCCCCCCCCCl | inactive |
| COP(=S)(OC)Oc1ccc(Sc2ccc(OP(=S)(OC)OC)cc2)cc1 | inactive |
| Nc1ncn[nH]1 | inactive |
| CC(C)(O)C#N | inactive |
| NC(=O)CN1CCCC1=O | inactive |
| CCNc1nc(Cl)nc(NC(C)(C)C#N)n1 | inactive |
| O=C1CCCO1 | inactive |
| CCCCCCCC[N+](C)(CCCCCCCC)CCCCCCCC | inactive |
| CN(C)c1nc(=O)n(C2CCCCC2)c(=O)n1C | inactive |
| Cn1c(-c2ccccc2)cc(-c2ccccc2)[n+]1C | inactive |
| N#CCCCCC#N | inactive |
| C[C@]12CCC(=O)C=C1CC[C@@H]1[C@@H]2CC[C@@]2(C)[C@H]1CC[C@]2(C)O | inactive |
| Clc1ccc(C(Cl)(Cl)Cl)cc1 | inactive |

| SMILES | outcome |
| --- | --- |
| O=P(OCCCl)(OCCCl)OCCCl | inactive |
| CC[n+]1c(-c2ccccc2)c2cc(N)ccc2c2ccc(N)cc21 | inactive |
| CCOP(=O)(OCC)OCC | inactive |
| COc1ccc(O)c(C(C)(C)C)c1 | inactive |
| CN(C)c1ccccc1 | inactive |
| CCC1(c2ccc(N)cc2)CCC(=O)NC1=O (configuration not stated) | inactive |
| CCOP(=S)(OCC)SCn1c(=O)oc2cc(Cl)ccc21 | inactive |
| CC(C)=CC1C(C(=O)OCc2cccc(Oc3ccccc3)c2)C1(C)C (configuration not stated) | inactive |
| O=C(O)c1nn(Cc2ccc(Cl)cc2Cl)c2ccccc12 | inactive |
| N#Cc1nn(-c2c(Cl)cc(C(F)(F)F)cc2Cl)c(N)c1S(=O)C(F)(F)F (configuration not stated) | inactive |
| O=NN(c1ccccc1)c1ccccc1 | inactive |
| N#Cc1cccnc1 | inactive |
| CC(C)COC(=O)c1ccccc1C(=O)OCC(C)C | inactive |
| O=[N+]([O-])c1ccc(Nc2ccccc2)cc1 | inactive |
| CNC(=O)Oc1cccc2c1OC(C)(C)C2 | inactive |
| ClC(Cl)=C(Cl)C(Cl)=C(Cl)Cl | inactive |
| CCCCOCC1CO1 (configuration not stated) | inactive |
| ClCc1ccccn1 | inactive |
| O=[N+]([O-])/N=C1\NCCN1Cc1ccc(Cl)nc1 | inactive |
